In PubChem BioAssay (NCI):
The panel holds about 79,000 compounds, 15% with a hit somewhere; the sample as a whole holds those more often. No stated cut-off is given here; in the data, active means growth inhibition above about 70%; inactive means the rest.

What was measured:
[1] = NCI Yeast Anticancer Drug Screen. Data for the rad50 strain (AID 155);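 further: 0% = growth of vehicle-only cultures of the same strain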; details: S. cerevisiae rad50 strain growth inhibition; at 50.0 µM; active compounds read high
In short: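 Compounds were tested on a yeast strain with an engineered DNA damage repair alteration; the reported value is growth inhibition normalised to vehicle treatment.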

[2] = NCI Yeast Anticancer Drug Screen. Data for the mec2-1 strain (AID 157); details: S. cerevisiae mec2-1 strain, at 50.0 µM, active compounds read high
In short: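 Yeast mec2-1 mutant treated with compound. Readout: growth inhibition vs vehicle controls.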

[3] = NCI Yeast Anticancer Drug Screen. Data for the sgs1 mgt1 strain (AID 161);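 further: 0% = growth of cultures given vehicle only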; details: S. cerevisiae sgs1 mgt1 strain, at 50.0 µM, active compounds read high
In short: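 Mutant yeast exposed to compound; growth scored against vehicle-only wells.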

[4] = NCI Yeast Anticancer Drug Screen. Data for the cln2 rad14 strain (AID 165);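 further: 0% = growth equal to vehicle treated cultures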; details: S. cerevisiae cln2 rad14 strain, at 50.0 µM, active compounds read high
In short: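 cln2 rad14 yeast strain; compound exposure; growth inhibition read vs vehicle controls.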

[5] = NCI Yeast Anticancer Drug Screen. Data for the bub3 strain (AID 167); details: S. cerevisiae bub3 mutant strain, at 50.0 µM, active compounds read high
In short: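 Growth of a checkpoint-deficient yeast mutant is measured after compound exposure. Values represent inhibition relative to vehicle.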

[6] = NCI Yeast Anticancer Drug Screen. Data for the mlh1 rad18 strain (AID 175); details: S. cerevisiae mlh1 rad18 strain growth inhibition; at 50.0 µM; active compounds read high
In short: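 Yeast w/ defined DNA-repair lesions; compound exposure; growth vs vehicle controls → % inhibition.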

Measured: growth inhibition

CC(=O)OCC1CCCO1 (stereo not drawn)
inactive: [1] -24.9% | [2] -9.45% | [3] -21.1% | [4] -44.1% | [5] 19.6% | [6] -32%

CC1CCCCN1C(=S)Nc1ccc(S(=O)(=O)N2CCCCC2)cc1 (stereo not drawn)
inactive: [1] -18.6% | [2] -29.2% | [3] -5.75% | [4] -11.2% | [5] -19.1% | [6] -18.7%

Oc1ccc2c(c1)OCC1(O)Cc3cc(O)c(O)cc3C21 (stereo not drawn)
inactive: [1] 3.9% | [2] -2.4% | [3] 10.3% | [4] 3.6% | [5] 9.75% | [6] -3.8%

COC(=O)c1cccc(Br)c1
inactive: [1] -4.4% | [2] 1.5% | [3] -4.75% | [4] -29.5% | [5] 0.15% | [6] 13.4%

O=C1C=CC2=C3c4cc(O)c(O)cc4CC3(O)COC2=C1O (stereo not drawn)
inactive: [1] -40.6% | [2] -45.4% | [3] -9.1% | [4] -6.7% | [5] -5.7% | [6] -32%

CCCCC(=O)c1ccc(OC)cc1
inactive: [1] 1.9% | [2] -8.4% | [3] 2.75% | [4] 6.75% | [5] -8.3% | [6] -6.4%

NC(=O)NC(=O)c1ccc(Cl)cc1
inactive: [1] 14.8% | [2] -7.05% | [3] 19.2% | [4] 29.1% | [5] -1.05% | [6] 11.3%

C#C[C@H]1CCCCCC1O (stereo partly drawn)
inactive: [1] 13.1% | [2] 2% | [3] -1.35% | [4] 14.4% | [5] -6.75% | [6] 21.9%

CCS(=O)(=O)c1cc(=O)[nH]c(=O)[nH]1
inactive: [1] 22.1% | [2] 24.9% | [3] -30.9% | [4] 32.5% | [5] -1.45% | [6] -1.6%

CCCCCCCCCCC(C)Br (stereo not drawn)
inactive: [1] 19.9% | [2] -12.1% | [3] 10.3% | [4] 1.3% | [5] 28.6% | [6] 1.75%

COc1ccc(C)cc1OC
inactive: [1] 26.3% | [2] 12.9% | [3] 1.3% | [4] 0.6% | [5] -8.2% | [6] -5.65%

CCOC(=O)C(C#N)Cc1ccccc1 (stereo not drawn)
inactive: [1] -0.85% | [2] -2.15% | [3] -3.85% | [4] -14.2% | [5] -1.6% | [6] -3.35%

C=CC(=O)OCCCCCCCC
inactive: [1] 5.4% | [2] -14.3% | [3] -29.4% | [4] -34.5% | [5] 2.4% | [6] 2.85%

CCOC(=O)CSc1c([N+](=O)[O-])ncn1C
inactive: [1] 4.9% | [2] 0.5% | [3] 8.75% | [4] 17.3% | [5] 8.75% | [6] -10.4%

C=CCOC(=O)C(=O)OCC=C
inactive: [1] 18.8% | [2] 30.6% | [3] -25.9% | [4] 1.95% | [5] 5.35% | [6] 14.8%

O=[N+]([O-])c1ccccc1S(=O)c1ccccc1[N+](=O)[O-]
inactive: [1] 16.1% | [2] 21.6% | [3] 34.3% | [4] 20.9% | [5] 39.2% | [6] 14.7%

OCC(O)C(O)C(O)C(O)/C=N/O (stereo not drawn)
inactive: [1] 1.4% | [2] 0.7% | [3] -6.4% | [4] -6.7% | [5] -1.1% | [6] 3.65%

CC(=O)OC(OC(C)=O)C1CCCO1 (stereo not drawn)
inactive: [1] -5.75% | [2] -21.6% | [3] -2.1% | [4] 17.1% | [5] -2.95% | [6] 1.1%

CC1CCC(C(=O)O)N1 (stereo not drawn)
inactive: [1] 29.6% | [2] 6.5% | [3] 1.7% | [4] 4.45% | [5] -3.2% | [6] 6.65%

O=C(Cc1nc2ccc([N+](=O)[O-])cc2nc1CC(=O)c1ccccc1)c1ccccc1
inactive: [1] -2.4% | [2] 9.35% | [3] -10.5% | [4] 2.75% | [5] 13.2% | [6] -1.1%

O=C1c2ccccc2C(=O)N1OCc1ccccc1
inactive: [1] -18.1% | [2] -30.6% | [3] -14.4% | [4] 3.05% | [5] -20% | [6] -32.7%

c1cc[n+](C2c3ccccc3C([n+]3ccccc3)c3ccccc32)cc1 (stereo not drawn)
inactive: [1] 25.2% | [2] 18.8% | [3] 16.9% | [4] -23.9% | [5] 28% | [6] 41.5%

CCOC(=O)CNN
inactive: [1] -7.2% | [2] 9.3% | [3] -12.2% | [4] 9.75% | [5] -14.8% | [6] -30.1%

Sc1ccc(Nc2c3ccccc3nc3ccccc23)cc1
inactive: [1] 28.4% | [2] 33.6% | [3] 14.9% | [4] 7.3% | [5] 25.6% | [6] 54.6%

COc1ccc(C2OC(N)=C(O)C2=O)cc1OC (stereo not drawn)
inactive: [1] -4.25% | [2] -23.1% | [3] -14.4% | [4] 11.2% | [5] -30.1% | [6] -31.9%

COc1cc(C2c3cc4c(cc3C3OC(=O)C2C3CO)OCO4)cc(OC)c1OC (stereo not drawn)
inactive: [1] -7.4% | [2] -9.95% | [3] -14.5% | [4] 6.25% | [5] -19.5% | [6] -3.85%

CC(=O)NCc1cc(C)c(C)cc1C
inactive: [1] 12.5% | [2] -20.1% | [3] 1.25% | [4] 9.15% | [5] 5.3% | [6] 8.5%

COC(=O)c1ccc(NC(=O)CCl)cc1
inactive: [1] 44.8% | [2] 37% | [3] 50% | [4] 49% | [5] 32.7% | [6] 45.5%

CC1C(=O)c2ccccc2CC1C(=O)O (stereo not drawn)
inactive: [1] -1.6% | [2] -15.6% | [3] 7.8% | [4] -22.2% | [5] -5.1% | [6] -21%

[O-][N+](=Nc1cccc(Cl)c1)c1cccc(Cl)c1
inactive: [1] 19.7% | [2] -30.9% | [3] 24.9% | [4] 16.1% | [5] 21.2% | [6] 15.1%

CN(C)c1ccc(CNC(C(=O)c2ccccc2)c2ccccc2)cc1 (stereo not drawn)
inactive: [1] -31% | [2] -5.35% | [3] -15.6% | [4] -17.4% | [5] 8.3% | [6] -20.9%

CC(=O)Cc1cc(-c2cc(CC(C)=O)[nH]n2)n[nH]1
inactive: [1] -45.1% | [2] -22.1% | [3] -24.1% | [4] -25.5% | [5] -5.45% | [6] -5%

CC1NC(=O)NC1CCCCCC(=O)O (stereo not drawn)
inactive: [1] 8.3% | [2] 11.4% | [3] 13.8% | [4] 12.5% | [5] 4.6% | [6] 17.3%

C1CNC(C2=NCCN2)=N1
inactive: [1] -4.85% | [2] -8.2% | [3] -24.5% | [4] -26.1% | [5] -31.8% | [6] -7.25%

COc1ccccc1NC(=O)C1=C(C)NC(C)=C(C(=O)Nc2ccccc2OC)C1c1cccc([N+](=O)[O-])c1
inactive: [1] -3.3% | [2] 23.2% | [3] -8.05% | [4] -3.9% | [5] 20.4% | [6] 11.3%

Oc1ccc(N=Nc2ccc(Br)cc2)c(O)c1
inactive: [1] 4.15% | [2] 31.3% | [3] 30.2% | [4] -20.1% | [5] 33.6% | [6] 22.8%

S=c1sc2ccccc2n1CN1CCCCC1
inactive: [1] 7.7% | [2] 14.8% | [3] 45% | [4] 10.6% | [5] 25.3% | [6] 15.8%

C=CCNC(=O)c1ccc(OC)cc1
inactive: [1] 12.5% | [2] 6.5% | [3] 22.5% | [4] 1.7% | [5] -4.5% | [6] 5.7%

O=C(O)CCCC(=O)O
inactive: [1] -36.5% | [2] -0.7% | [3] -22.6% | [4] -21.4% | [5] -51.6% | [6] 4.5%

COc1ccc(NC(=O)CCl)cc1
inactive: [1] 29.7% | [2] 12.8% | [3] 24.4% | [4] 17.9% | [5] 36.7% | [6] 23.6%

O=C(O)c1cc([N+](=O)[O-])ccc1Cl
inactive: [1] 27.9% | [2] 11.2% | [3] 7.15% | [4] 21% | [5] 21.9% | [6] 34.4%

COc1ccccc1C1OC2=Nc3cc(C)c(C)cc3NC2C1=O (stereo not drawn)
inactive: [1] 11.1% | [2] -9.95% | [3] -1.95% | [4] -9.25% | [5] -21.1% | [6] 5.95%

CC(=O)OC1CC2C(C)(C)OC3CC(=O)OCC32C2CCC3(C)C(=CCC3c3ccoc3)C12C (stereo not drawn)
inactive: [1] 6.45% | [2] -5.7% | [3] -26.6% | [4] 17.8% | [5] -10.3% | [6] 1.1%
